# Screening results: PubChem, Broad Institute
# The entries come from a sample that favours hits as a whole.
# YB-1 expr inh: inhibitors of YB-1 gene expression, primary screen, cell-based, fluorescence; 30,000 compounds, 0.37% hits; delta delta Cp (YB-1 minus CDIP) (test concentration not listed); U2OS, qRT-PCR YB-1 vs CDIP delta delta Cp, 16 h; hits give high values; zero = DMSO, each unit about twofold;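 active = delta delta Cp rounded down to an integer at or above 3, about 3 SD of DMSO wells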;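 also: higher means less YB-1 transcript or more CDIP transcript relative to DMSO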
# MITF inhib: inhibitors of MITF, primary screen, MITF inhibitor project, cell-based, luminescence; TRPM1 promoter luciferase, 24 h; inhibition, % (test concentration not listed); 37,000 compounds, 0.28% hits; AID 2240, 2010; in the data active = inhibition above about 85%; inconclusive = no clear call, values can overlap the other calls; inactive = below about 68%;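 also: human melanocyte line stably carrying TRPM1 promoter luciferase reporter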
# Hedgehog inh: Hedgehog pathway signaling inhibitors, primary screen, luminescence, Shh-LIGHT2 cells, Gli-luciferase; Shh-LIGHT2 Gli-luciferase reporter, 30 h; inhibition, % (concentration not given with the values); 22,000 compounds, 2.1% hits; AID 2313, 2010;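 active = mean inhibition across valid replicates above about 65%, limit read from the data; inconclusive = mean under the limit, yet half or more replicates past it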;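 also: pathway switched on by Shh-conditioned medium diluted 1 in 25 in low serum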
# Numbers without * were called inactive; ? = inconclusive; . = no result given.
SMILES,YB-1 expr inh,MITF inhib,Hedgehog inh
CC(C)(CO)NC(=O)c1sc2ccccc2c1Cl,-0.15,-46,.
Cc1ccc(S(=O)(=O)c2ccc(-c3ccccc3)cc2)cc1,-0.26,2,.
C[C@@H]1CCCCO[C@@H](CN(C)C(=O)Nc2ccc(C(F)(F)F)cc2)[C@@H](C)CN([C@H](C)CO)C(=O)c2cc(NS(=O)(=O)c3cccs3)ccc2O1,0.18,25,83*
CCOC(=O)c1nc2ccccc2c(=O)n1/N=C/c1cc(Cl)cc(Cl)c1O,-0.16,8,-12
CC1(C)CCC(C)(C)c2cc(C(=O)Nc3ccc(C(=O)O)cc3)ccc21,0.14,-28,?
Oc1c(C(Nc2cccc(Cl)c2)c2cccnc2)ccc2cccnc12 (stereo not given),-0.15,37,75*
C[C@@H]1CN([C@H](C)CO)C(=O)c2cccc(NC(=O)C3CCOCC3)c2O[C@H]1CN(C)Cc1ccc(Cl)c(Cl)c1,0.0047,1,70*
Cc1cccc(C2Sc3ccccc3N=C3c4ccccc4C(=O)C32)c1 (stereo not given),0.085,64,-14
COc1ccc(CN(C)C[C@@H]2OCCCC[C@@H](C)Oc3ccc(NS(=O)(=O)c4ccc(OC)cc4)cc3C(=O)N([C@H](C)CO)C[C@@H]2C)cc1,0.33,-7,.
O=C(Nc1ccccc1)c1cc([N+](=O)[O-])ccc1Cl,0.17,-7,22
Cc1ccc(-c2csc3nnc(SCC(=O)c4ccc5c(c4)OCCO5)n23)cc1C,.,2,.
c1ccc(CN2CCOCCN(Cc3ccccc3)CCOCC2)cc1,-0.049,-1,.
Cc1cc[n+](Cc2ccccn2)c(N)c1,-0.038,0,-26
COc1ccc(OC)c(-n2c(=S)[nH]c3cc(C(=O)Nc4ccc(C)c(Cl)c4)ccc3c2=O)c1,0.25,0,-30
C[C@H](CO)N1C[C@H](C)[C@@H](CN(C)S(=O)(=O)c2ccc(Cl)cc2)Oc2c(NC(=O)c3ccncc3)cccc2C1=O,0.54,-15,-1
C[C@@H]1O[C@@H](O[C@@H]2[C@@H](O)[C@H](O[C@@H]3[C@@H](O)[C@H](C)O[C@@H](O[C@H]4[C@H](O[C@H]5CC[C@@]6(C)C(CC[C@]7(C)C6CC=C6[C@@H]8CC(C)(C)CC[C@]8(C(=O)O)CC[C@]67C)[C@]5(C)CO)OC[C@H](O)[C@@H]4O)[C@@H]3O)O[C@H](CO)[C@H]2O[C@@H]2O[C@H](CO)[C@@H](O[C@@H]3OC[C@@H](O)[C@H](O)[C@H]3O)[C@H](O)[C@H]2O)[C@H](O)[C@H](O)[C@H]1O (stereo not given in full),1.5,-4,78*
Cc1ccc(-c2nnc(N3CCN(C(=O)CSc4nc(C)cc(C)n4)CC3)c3ccccc23)cc1,.,45,.
C[C@@H]1CN([C@H](C)CO)C(=O)c2cccc(NC(=O)C3CC3)c2O[C@H]1CN(C)S(=O)(=O)c1cccs1,0.29,-11,-16
COc1ccc(NC(=O)c2cccc(C)c2)c(OC)c1,-0.12,-15,-47
COc1ccc(/C=C/C(=O)OC2CCCCC2)cc1,-0.018,-79,-56
Cc1ccc(C(=O)Cn2c3c(sc2=N)CCCC3)cc1,0.091,88*,76*
CC(C)(C)c1cc(-c2cccs2)c(C#N)c(SCC(=O)Oc2ccccc2)n1,-0.36,-6,65*
O=C1CSCC(=O)N1c1cccnc1,0.34,6,-15
COc1cccc(NC(=O)c2cnccc2C(F)(F)F)c1,-0.25,-19,-12
O=S(=O)(N[C@@H]1CCCN(Cc2cccc(OCCO)c2)C1)c1cc(C(F)(F)F)ccc1Cl,-0.096,.,.
SMILES,YB-1 expr inh,MITF inhib,Hedgehog inh
O=C(CSc1nc(-c2ccccc2)cc(C(F)(F)F)n1)c1ccccc1,.,-3,.
C[C@@H]1CCCCO[C@H](CN(C)S(=O)(=O)c2ccc(F)cc2)[C@@H](C)CN([C@H](C)CO)C(=O)c2cc(NS(=O)(=O)c3ccc(F)cc3)ccc2O1,0.099,18,-28
Cc1ccc(OC(=O)c2ccccc2)c(-n2nc3ccccc3n2)c1,-0.1,-23,.
C[N+]12CCCCC1C(CN1C(=O)c3ccccc3C1=O)CCC2 (stereo not given),-0.5,13,.
COc1ccc(S(=O)(=O)Nc2ccc3c(c2)C(=O)N([C@H](C)CO)C[C@H](C)[C@@H](CN(C)Cc2ccc(Cl)c(Cl)c2)OCCCC[C@@H](C)O3)cc1,-0.83,?,69*
CC1(C)CC[C@]2(C(=O)O)CC[C@]3(C)C(=CCC4[C@@]5(C)CC[C@H](O[C@@H]6O[C@H](CO)[C@@H](O)[C@H](O)[C@H]6O)[C@@](C)(CO)C5CC[C@]43C)[C@@H]2C1 (stereo not given in full),0.2,.,88*
C[C@]12CCC3c4ccc(O)cc4CCC3C1CCC2=O (stereo not given in full),0.032,-32,89*
O=C(O)CCC(=O)Nc1cccc(C(F)(F)F)c1,.,7,.
C[C@H](CO)N1C[C@H](C)[C@H](CN(C)S(=O)(=O)c2cccs2)Oc2c(NC(=O)C3CC3)cccc2C1=O,-0.3,-6,85*
O=C(c1ccc(F)cc1)C1CCN(CCn2c(=O)[nH]c3ccccc3c2=O)CC1,0.91,-1,17
C[C@H]1CN([C@@H](C)CO)C(=O)Cc2cc(NC(=O)Cc3ccccc3)ccc2O[C@H]1CN(C)C(=O)Nc1ccccc1,-0.09,5,-11
Cc1ccc2c(c1)C(C)(C)C1(C)N(Cc3ccccc3)C(=O)CN21 (stereo not given),-0.5,4,.
CC(=O)Nc1cccc(Oc2ccc3c(c2)C(=O)N(c2ccc(Oc4ccc(C)c(C)c4)cc2)C3=O)c1,-0.03,40,.
C[N+]1(C)C2CC[C@H]1CC(OC(=O)C(O)c1ccccc1)C2 (stereo not given in full),0.48,-14,-8
Cc1ccc(S(=O)(=O)N(C)C[C@H]2Oc3ccc(NC(=O)Nc4c(C)noc4C)cc3CC(=O)N([C@@H](C)CO)C[C@H]2C)cc1,9.8*,8,-13
CC(=O)O[C@@H]1[C@@H](O)[C@@H](O)[C@H](Oc2c(-c3ccc(O)cc3)oc3cc(O[C@@H]4O[C@@H](C)[C@H](O)[C@@H](O)[C@H]4O)cc(O)c3c2=O)O[C@H]1C,2,.,-8
C[C@H](CO)N1C[C@H](C)[C@@H](CN(C)S(=O)(=O)c2cccs2)Oc2c(NC(=O)c3ccc(-c4nccs4)cc3)cccc2C1=O,-0.36,-12,40
C[C@H]1CN([C@@H](C)CO)C(=O)c2cc(NC(=O)C3CC3)ccc2O[C@H]1CN(C)CC1CC1,13*,2,-15
COc1ccc(S(=O)(=O)Nc2ccc3c(c2)C(=O)N([C@H](C)CO)C[C@H](C)[C@@H](CN(C)C(=O)Nc2ccc(F)cc2)OCCCC[C@@H](C)O3)cc1,-0.11,11,74*
C[C@@H]1CCCCO[C@@H](CN(C)C(=O)Nc2ccc(F)cc2)[C@@H](C)CN([C@H](C)CO)C(=O)c2cc(NS(=O)(=O)c3cn(C)cn3)ccc2O1,-0.099,13,-8
CCc1ccc(C(=O)Nc2nccs2)cc1,-0.45,52,-330
Cc1ccc(S(=O)(=O)/C=C/C#N)cc1,0.15,89*,98*
